The whole screen tested about 24,000 compounds, of which about 65 (0.3%) were called active.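 Rule for the calls: active = share of bacteria positive for the green fluorescent reporter and its mean brightness both inhibited by 50% or more; inactive = the rest, inconclusive results apart.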 The full list was thinned out, with actives kept by preference.
Assay: blockers of AIP-driven agr signalling in S. aureus – RNAIII-GFP reporter, flow cytometry, primary screen (AID 527);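 note: 0% = AIP-stimulated control and 100% = unstimulated bacteria without AIP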
Settings: S. aureus RN6390 RNAIII-GFP reporter, AIP-induced, flow cytometry 3 h, at 2 µM, stronger effect = higher value
[1] = measured here: inhibition of GFP MFI

In the case of `Cc1cccn2c(=O)c3cc(C(=O)NCc4ccccn4)n(C)c3nc12`, the inhibition is reported as -3.5% (inactive) and the inhibition [1] is reported as -9.7%.
With `COc1ccc(N2CCN(C(=O)CNC(=O)c3ccc(C(C)(C)C)cc3)CC2)cc1` the inhibition was -5.2% (inactive) and the inhibition [1] was -22.7%.
In the case of `CC(=O)c1cc2c(cc1NC(=O)CN1CCCCCC1)OCO2`, the inhibition is reported as -3.5% (inactive) and the inhibition [1] is reported as -12.2%.
In the case of `O=C(Nc1nccs1)C1CCCN1S(=O)(=O)c1cccc2cccnc12` (stereo not given), the inhibition is reported as 10.8% (inactive) and the inhibition [1] is reported as 6.8%.
In the case of `CC(C)(C)c1ccc(C(=O)NCCC(=O)NCc2ccco2)cc1`, the inhibition is reported as -2.6% (inactive) and the inhibition [1] is reported as 1.1%.
For `Cc1cc(Cl)c(S(=O)(=O)Nc2ccc3c(c2)OCCO3)cc1OCC(N)=O`, the inhibition was -0.7% (inactive) and the inhibition [1] was -17.3%.
In the case of `Cn1c(=O)[nH]c(=O)c2c1nc(NCCCn1ccnc1)n2Cc1cccc(Br)c1`, the inhibition is reported as -0.5% (inactive) and the inhibition [1] is reported as -1.6%.
In the case of `COCCNC(=S)c1ccc(OC)cc1`, the inhibition is reported as -3.4% (inactive) and the inhibition [1] is reported as -6.1%.
In the case of `Nc1scc(-c2ccncc2)c1Cl`, the inhibition is reported as 0.4% (inactive) and the inhibition [1] is reported as 15.1%.
With `N#CCCn1cnc2ccccc21` the inhibition was 2.1% (inactive) and the inhibition [1] was 38.9%.
With `CCOc1ccc(S(=O)(=O)n2ccnc2)c2ccccc12` the inhibition was 3.6% (inactive) and the inhibition [1] was 12.2%.
For `Cc1cccc(C)c1NC(=O)N1CC=C(n2c(=O)[nH]c3ccccc32)CC1`, the inhibition was 8.3% (inactive) and the inhibition [1] was 17.1%.
In the case of `CCOC(=O)N1CCN(CC(=O)c2c(C)[nH]c3ccccc23)CC1`, the inhibition is reported as -0.6% (inactive) and the inhibition [1] is reported as 7.3%.
In the case of `c1ccc(-c2cn3cccnc3n2)cc1`, the inhibition is reported as -2.7% (inactive) and the inhibition [1] is reported as -34.3%.
In the case of `COc1c(F)c(F)c(C(=O)O)c(Nc2ccccc2C)c1F`, the inhibition is reported as -1.7% (inactive) and the inhibition [1] is reported as -14%.
In the case of `CCN(c1ccc2c(c1)OCO2)S(=O)(=O)c1cc(Br)cc2c1N(C(=O)C1CC1)CC2`, the inhibition is reported as -0.3% (inactive) and the inhibition [1] is reported as 5.6%.
With `CCCOC(=O)c1cc2ccccc2oc1=O` the inhibition was 3.4% (inactive) and the inhibition [1] was 8.3%.
In the case of `CCCCC(CC)C(=O)Nc1ccc(Cl)cn1` (stereo not given), the inhibition is reported as 0.6% (inactive) and the inhibition [1] is reported as 18.7%.
With `COc1ccccc1N1CCN(C(=O)c2cc(-c3ccc(Cl)c(Cl)c3)on2)CC1` the inhibition was 0.6% (inactive) and the inhibition [1] was 12%.
With `COC(=O)c1ccc(NC(=O)CSc2nnc(Cc3cccn3C)n2-c2ccc(F)cc2)cc1` the inhibition was 0.7% (inactive) and the inhibition [1] was 2.8%.
In the case of `Cc1nc(NC(=O)CCC(=O)O)sc1C(=O)N(C)C`, the inhibition is reported as -4.1% (inactive) and the inhibition [1] is reported as -15.4%.
For `COc1ccc(N2CCN(CCNC(=O)c3nnc(Cc4c(F)cccc4Cl)o3)CC2)cc1`, the inhibition was -1.4% (inactive) and the inhibition [1] was -14%.
With `CC(C)(C)n1nc2c(c1NC(=O)c1ccc(S(=O)(=O)N3CCCC3)cc1)CS(=O)C2` (stereo not given) the inhibition was -6.3% (inactive) and the inhibition [1] was -9.9%.
In the case of `CCOc1ccc(OCC)c(NC(=O)C2CCN(S(=O)(=O)c3c(C)noc3C)CC2)c1`, the inhibition is reported as -1.2% (inactive) and the inhibition [1] is reported as -15.6%.
In the case of `O=C(CC(NS(=O)(=O)c1ccc(Cl)cc1)c1ccco1)NC1CCCC1` (stereo not given), the inhibition is reported as 7.7% (inactive) and the inhibition [1] is reported as 13.1%.
For `CCOC(=O)C1CCN(C(=O)C2CCN(S(=O)(=O)c3c(C)noc3C)CC2)CC1`, the inhibition was -1.5% (inactive) and the inhibition [1] was -40%.
With `CCCn1c(C(O)c2ccc(OCC)cc2)nc2ccccc21` (stereo not given) the inhibition was -2.6% (inactive) and the inhibition [1] was -8.7%.
In the case of `O=C(CCS(=O)(=O)Cc1ccccc1F)NCCCN1CCCCC1`, the inhibition is reported as -1.8% (inactive) and the inhibition [1] is reported as -2.4%.
For `COc1ccc(-c2c(C)nn3c(N4CCC(C(=O)N5CCCCC5)CC4)cc(C)nc23)cc1OC`, the inhibition was -3.5% (inactive) and the inhibition [1] was -8.8%.
For `Cc1ccc(NC(=O)CSc2nnc(-c3cnccn3)n2Cc2ccco2)cc1C`, the inhibition was -0.7% (inactive) and the inhibition [1] was -6.3%.
With `O=C(C(Cc1ccccc1)n1cccc1)N1CCN(C2CCCCC2)CC1` (stereo not given) the inhibition was -0.8% (inactive) and the inhibition [1] was -1.7%.
For `COc1ccccc1N1CCN(c2nc3ccccc3n3nnnc23)CC1`, the inhibition was -2.2% (inactive) and the inhibition [1] was -4.7%.
In the case of `Cc1ccc(S(=O)(=O)N2C3C=CC(C3)C2C(=O)O)cc1` (stereo not given), the inhibition is reported as -5.7% (inactive) and the inhibition [1] is reported as -28.5%.
With `Cc1ccc(S(=O)(=O)NCC(=O)N(CC(=O)NC2CCCCC2)Cc2ccco2)cc1` the inhibition was 1% (inactive) and the inhibition [1] was 1.8%.
For `CCOC(=O)N1CCN(C(=O)c2ccc3nc4cc(Cl)ccc4c(=O)n3c2)CC1`, the inhibition was 0.6% (inactive) and the inhibition [1] was 4.6%.
For `COCCCNC(=O)c1ccc2c(c1)ncn2-c1ccccc1OC`, the inhibition was -3.4% (inactive) and the inhibition [1] was -5.1%.
For `O=C(CN1CCN(C(=O)c2ccco2)CC1)Nc1ccc2c(c1)OCO2`, the inhibition was 0.1% (inactive) and the inhibition [1] was 18.6%.
With `O=C(CN1C(=O)CCS(=O)(=O)c2ccccc21)NCc1ccc(F)cc1` the inhibition was -1.6% (inactive) and the inhibition [1] was -8.2%.
With `COC(=O)c1cc(C(=O)OC)cc(N2C(=O)CC(N3CCN(c4ccccc4)CC3)C2=O)c1` (stereo not given) the inhibition was 5.6% (inactive) and the inhibition [1] was 38.5%.
For `COc1ccc(-c2noc(COc3ccc(Cl)c(C)c3)n2)cc1`, the inhibition was 0.3% (inactive) and the inhibition [1] was -1.9%.
With `COc1cccc(-c2nnc(NC(=O)c3ccc(S(=O)(=O)N(CC(C)C)CC(C)C)cc3)o2)c1` the inhibition was 14.3% (inactive) and the inhibition [1] was 15.6%.
In the case of `COc1ccc(S(=O)(=O)NC(CC(=O)NCc2ccccc2OC)c2ccco2)cc1` (stereo not given), the inhibition is reported as -0.4% (inactive) and the inhibition [1] is reported as -11.3%.
With `CCOC(=O)CSc1nnc(NC(=O)c2cccc(S(=O)(=O)N3CCCCC3)c2)s1` the inhibition was -0.3% (inactive) and the inhibition [1] was 13%.
For `CCCCN(CC)C(=O)CN(C)S(=O)(=O)c1cccc2nsnc12`, the inhibition was -1.2% (inactive) and the inhibition [1] was -4.3%.
With `COc1ccc(C(=O)Nc2cccnc2)cc1C(=O)Nc1cccnc1` the inhibition was 2.2% (inactive) and the inhibition [1] was 2.6%.

— PubChem BioAssay AID527 (NMMLSC, 2006)
